Measurements taken from the supplement of paper PMC8728848.
Shown is part of a subset that was picked to be rich in the strongest signals.

Tests used:
Experiment in all cases: glycan array binding signal (z-score within array); higher = stronger binding
Settings in all cases: glycan notation: IUPAC condensed, linker removed
[1] = target: Fuc(a1-2)Gal(b1-3)GalNAc(b1-4)[Neu5Ac(a2-3)]Gal(b1-4)Glc
Summary of the method: (§1)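 The binding signal is a Z-score computed within each array and averaged over linkers. Arrays of the same protein sequence at different concentrations or buffers were also averaged together. Data originate from 3228 arrays in the Consortium for Functional Glycomics database, kept only where the protein sequence was available.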

[2] = target: Fuc(a1-2)Gal(b1-3)GlcNAc6S
Summary of the method: as §1

[3] = target: Fuc(a1-2)Gal(b1-3)[Fuc(a1-4)]GlcNAc(b1-2)Man(a1-3)[Fuc(a1-2)Gal(b1-3)[Fuc(a1-4)]GlcNAc(b1-2)Man(a1-3)]Man(b1-4)GlcNAc(b1-4)GlcNAc
Summary of the method: as §1

Fuc(a1-2)Gal(b1-4)Glc6S = target: Fuc(a1-2)Gal(b1-4)Glc6S
Summary of the method: as §1

[4] = target: Fuc(a1-2)Gal(b1-4)GlcNAc(b1-2)[Fuc(a1-2)Gal(b1-4)GlcNAc(b1-4)]Man(a1-3)[Fuc(a1-2)Gal(b1-4)GlcNAc(b1-2)Man(a1-6)]Man(b1-4)GlcNAc(b1-4)GlcNAc
Summary of the method: as §1

Fuc(a1-2)GlcNAc = target: Fuc(a1-2)GlcNAc
Summary of the method: as §1

[5] = target: Fuc(a1-2)[Gal(a1-3)]Gal(b1-3)GalNAc(b1-3)Gal(a1-4)Gal(b1-4)Glc
Summary of the method: as §1

[6] = target: Fuc(a1-2)[Gal(a1-3)]Gal(b1-3)GlcNAc(b1-3)GalNAc
Summary of the method: as §1

[7] = target: Fuc(a1-2)[Gal(a1-3)]Gal(b1-4)[Fuc(a1-3)]GlcNAc
Summary of the method: as §1

[8] = target: Fuc(a1-2)[GalNAc(a1-3)]Gal(b1-4)[Fuc(a1-3)]GlcNAc(b1-3)GalNAc
Summary of the method: as §1

[9] = target: Fuc(a1-2)[GalNAc(a1-4)]Gal(b1-4)GlcNAc
Summary of the method: as §1

[10] = target: Fuc(a1-3)[Gal(b1-4)]GlcNAc(b1-3)Gal(b1-3)[Fuc(a1-4)]GlcNAc
Summary of the method: as §1

[11] = target: Fuc(a1-3)[GalNAc(b1-4)]GlcNAc
Summary of the method: as §1

Gal(a1-3)Gal(b1-3)Glc = target: Gal(a1-3)Gal(b1-3)Glc
Summary of the method: as §1

[12] = target: Gal(a1-3)Gal(b1-4)GlcNAc(b1-2)Man(a1-3)[Gal(a1-3)Gal(b1-4)GlcNAc(b1-2)Man(a1-6)]Man(b1-4)GlcNAc(b1-4)GlcNAc
Summary of the method: as §1

Gal(a1-3)GlcNAc = target: Gal(a1-3)GlcNAc
Summary of the method: as §1

[13] = target: Gal(b1-3)GalNAc(a1-3)[Fuc(a1-2)]Gal(b1-4)Glc
Summary of the method: as §1

[14] = target: Gal(b1-3)GalNAc(a1-3)[Fuc(a1-2)]Gal(b1-4)GlcNAc
Summary of the method: as §1

[15] = target: Gal(b1-3)GlcNAc(a1-6)Gal(b1-4)GlcNAc
Summary of the method: as §1

[16] = target: Gal(b1-3)GlcNAc(b1-3)Gal(b1-4)GlcNAc
Summary of the method: as §1

[17] = target: Gal(b1-3)[Neu5Ac(a2-6)]GlcNAc(b1-4)Gal(b1-4)Glc
Summary of the method: as §1

Gal(b1-4)GlcNAc = target: Gal(b1-4)GlcNAc
Summary of the method: as §1

[18] = target: Gal(b1-4)GlcNAc(b1-2)[Gal(b1-4)GlcNAc(b1-4)]Man(a1-3)[Gal(b1-4)GlcNAc(b1-2)[Gal(b1-4)GlcNAc(b1-6)]Man(a1-6)]Man(b1-4)GlcNAc(b1-4)GlcNAc
Summary of the method: as §1

[19] = target: Gal(b1-4)GlcNAc(b1-2)[Gal(b1-4)GlcNAc(b1-6)]Man(a1-6)[Gal(b1-4)GlcNAc(b1-2)Man(a1-3)]Man(b1-4)GlcNAc(b1-4)[Fuc(a1-6)]GlcNAc
Summary of the method: as §1

[20] = target: Gal(b1-4)GlcNAc(b1-2)[Gal(b1-4)GlcNAc(b1-6)]Man(a1-6)[GlcNAc(b1-4)][Gal(b1-4)GlcNAc(b1-2)Man(a1-3)]Man(b1-4)GlcNAc(b1-4)GlcNAc
Summary of the method: as §1

[21] = target: Gal3S(b1-4)[Fuc(a1-3)]Glc6S
Summary of the method: as §1

B1: XL-35 (Xenopus laevis) (protein)
chain: MLVHILLLLVTGGLSQSCDPVVIVASKNMVKQLDCDKFRNCKEIKDSNEEAQDGIYTLTSPDGISYQTFCDMTTNGGGWTLVASVHENNMAGKCTIGDRWSSQQGNRADYPEGDGNWANYNTFGSAGGATSDDYKNPGYYDIEAYNLGVWHVPNKTPLSVWRNSSLQRYRTTDGILFKHGGNLFSLYRIYPVKYGIGSCSKDSGPTVPVVYDLGSANLTASFYSPGFRSQFTPGYIQFRPINTEKAALALCPGMKMESCNVEHVCIGGGGYFPEADPRQCGDFAAYDFNGYGTKKFNSAGIEITEAAVLLFYL
glycan array binding signal (z-score) [1]: -0.108 | glycan array binding signal (z-score) [2]: -0.184 | glycan array binding signal (z-score) [3]: -0.215 | glycan array binding signal (z-score) (Fuc(a1-2)Gal(b1-4)Glc6S): 0.014 | glycan array binding signal (z-score) [4]: 0.358 | glycan array binding signal (z-score) (Fuc(a1-2)GlcNAc): -0.021 | glycan array binding signal (z-score) [5]: -0.322 | glycan array binding signal (z-score) [6]: -0.477 | glycan array binding signal (z-score) [7]: -0.202 | glycan array binding signal (z-score) [8]: 20.3 | glycan array binding signal (z-score) [9]: -0.131 | glycan array binding signal (z-score) [10]: -0.053 | glycan array binding signal (z-score) [11]: 6.12 | glycan array binding signal (z-score) (Gal(a1-3)Gal(b1-3)Glc): 2.36 | glycan array binding signal (z-score) [12]: 0.152 | glycan array binding signal (z-score) (Gal(a1-3)GlcNAc): 15.9 | glycan array binding signal (z-score) [13]: -0.227 | glycan array binding signal (z-score) [14]: -0.337 | glycan array binding signal (z-score) [15]: -0.171 | glycan array binding signal (z-score) [16]: -0.474 | glycan array binding signal (z-score) [17]: 0.794 | glycan array binding signal (z-score) (Gal(b1-4)GlcNAc): -0.066 | glycan array binding signal (z-score) [18]: 0.777 | glycan array binding signal (z-score) [19]: 0.078 | glycan array binding signal (z-score) [20]: -0.452 | glycan array binding signal (z-score) [21]: 0.818
